The record followed here is PubChem BioAssay AID485364 (National Center for Advancing Translational Sciences (NCATS), 2010).

Molecules are shown by their SMILES. Values joined by “and” are separate entries in the source; they are usually repeats but may differ in a detail not shown here. Equal values may be shown once. Among all 360,000 compounds or so, about 11,000 (3.1%) were called active. Entries that show only a call come without a potency. Another 4% or so got no clear call; they are omitted. Calls come from the whole dose curve; as a rule, active = well fitted inhibition curve with a large enough effect; inconclusive = small, poorly fitted or top-dose-only effect; inactive = no such curve, though single readings can be large or run the other way. This excerpt belongs to a sample that is enriched for actives.
Potency is the fitted concentration of half-maximal effect.

The assay concerns the target Schistosoma mansoni thioredoxin glutathione reductase (TGR) (UniProt Q962Y6). Put plainly: qHTS Assay for the Inhibitors of Schistosoma Mansoni Peroxiredoxins. Note: nearly all actives have a fitted effect of over 60% in size. Particulars: purified TGR, DTNB reduction, TNB absorbance 405 nm; series mostly up to 114 µM. In outline: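 Kinetic colorimetric format: TGR-catalysed, NADPH-driven DTNB reduction monitored via TNB absorbance. Enzyme dispensed at 20 nM; compound exposure 15 min at room temperature before reaction start.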
For orientation: qHTS replaces the single test concentration by a dilution series.
For the molecule `CCCCNC(=O)CSc1nc2cc3c(cc2c(=O)n1CCCCCC(=O)NCc1ccc2c(c1)OCO2)OCO3`, the Potency entry was “inactive”.
Under `O=C(CSc1nc2cc3c(cc2c(=O)n1CCC1=CCCCC1)OCO3)NCc1ccco1` stands “inactive”.
For the molecule `CCOc1ccc(C(=O)N2CCN(CCc3ccccn3)CC2)cc1`, the Potency entry was “inactive”.
The same measure for `Clc1ccccc1CSc1nnc(-c2ccco2)c(-c2ccco2)n1`: 7.94 µM (active); for `COC(=O)c1sccc1NN1C(=O)c2ccccc2C1=O`: “inactive”; for `Cc1cccc(C(=O)NC(=S)N(C)C2CCCCC2)c1`: “inactive”.
Under `COc1ccc(-n2nnnc2SCC(=O)NCc2cccs2)cc1` stands “inactive”.
The same measure for `COc1cc(NC(=O)CSc2nc3nc(C)c(Cc4ccc(C)cc4)c(C)n3n2)cc(OC)c1OC`: “inactive”.
For `COc1ccc(CCNC(=O)c2c3c(nc4ccccc24)C(=O)N(C2CCCCC2)C3)cc1OC`, the Potency result is “inactive”.
The same measure for `Cc1ccc(-c2nn(CCC(=O)Nc3ccc(OC(F)(F)F)cc3)c(=O)c3ccccc23)cc1`: “inactive”; for `COc1ccc(C(=O)C2CN(C)CC2C(=O)c2ccc(OC)cc2)cc1` (stereo not drawn): “inactive”.
The same measure for `CSc1nc2ccc(C)cc2c(=O)n1-c1cccnc1`: “inactive”.
In the case of `O=C(c1ccc2c(c1)N(Cc1ccc(Cl)cc1)C(=O)c1ccccc1S2(=O)=O)N1CCCCC1`, the Potency entry was “inactive”.
For `CC(C(=O)NC1CCCC1)N1CCN(S(=O)(=O)c2ccccc2Cl)CC1` (stereo not drawn), the Potency is 35.5 µM (active).
The same measure for `CCOc1ccc(OCC)c(NS(=O)(=O)c2ccc3[nH]c(=O)ccc3c2)c1`: “inactive”; for `CNC(=S)N/N=C/c1ccc(N2CCOCC2)s1`: 28.2 µM (active); for `COc1ccccc1CNC(=O)C(Cc1ccccc1)NS(=O)(=O)c1ccc2c(c1)oc(=O)n2C` (stereo not drawn): “inactive”.
Under `Cc1ccc(Cl)cc1N1CCN(C(=O)CN2C(=O)COc3ccc(S(=O)(=O)N4CCOCC4)cc32)CC1` stands “inactive”; under `Cc1cccc(N2CCN(C(=O)c3ccc(Nc4nc5ccccc5n5nnnc45)cc3)CC2)c1C`, “inactive”.
The same measure for `Cc1noc(C)c1C(=O)NCC1COc2ccccc2O1` (stereo not drawn): “inactive”.
Turning to `Cc1ccc(-c2csc(N(Cc3ccco3)C(=O)c3cccs3)n2)cc1`, the Potency result was “inactive”.
Under `O=C(COc1ccccc1Cl)N1N=C(c2cccs2)CC1c1ccco1` (stereo not drawn) stands 35.5 µM (active); under `COc1cccc(NC(=O)c2csnn2)c1`, “inactive”; under `COc1ccc(Nc2ncc3c(n2)CCN(C(=O)OC(C)(C)C)C3)cc1`, “inactive”.
Under `NS(=O)(=O)c1cccc(NC(=O)COC(=O)/C=C/c2ccco2)c1` stands 6.31 µM (active); under `O=C(Nc1ccc(F)cc1F)c1ccc2c(=O)n3c(nc2c1)CCCCC3`, “inactive”; under `O=C(CSc1oc(-c2ccco2)nc1S(=O)(=O)c1ccccc1)c1ccc(Cl)cc1`, “inactive”.
Under `O=C(C1CCCO1)N1CCC(c2nc3ccccc3[nH]2)CC1` (stereo not drawn) stands “inactive”; under `CCC(=NCCCO)c1c(O)n(-c2ccc(OC)cc2)c(=O)[nH]c1=O`, “inactive”.
For the molecule `CCC(CC)c1nn2cc(-c3ccccc3)nc2s1`, the Potency result was “inactive”.
Under `COC(=O)NNC1=CC(=O)CC(C)(C)C1` stands “inactive”; under `c1ccc(-n2nnnc2N2CCOCC2)cc1`, “inactive”; under `COC(=O)CC1Oc2ccccc2-n2cc(-c3ccccc3)nc21` (stereo not drawn), “inactive”.
The same measure for `C[C@@H]1C[C@@H]2O[C@H]2/C=C\C=C\C(=O)Cc2c(Cl)c(O)cc(O)c2C(=O)O1`: 4.47 µM (active); for `O=C1C(Cl)=C(N2CCOCC2)C(=O)N1c1ccccc1`: “inactive”.
As to `COc1ccc(NC(=O)CSc2nc3ccccc3n2CC(=O)N2CCCCC2C)cc1` (stereo not drawn), the Potency result is “inactive”.
Under `CCOCCCNC(=S)Nc1ccc2nc(N3CCN(CC)CC3)cc(C)c2c1` stands 50.1 µM (active); under `O=C(CSc1nc(=O)n(Cc2cccnc2)c2c1CCC2)Nc1ccc(F)cc1F`, “inactive”.
The same measure for `Cn1nc(-c2ccccc2)c2cc([N+](=O)[O-])ccc21`: “inactive”.
The same measure for `COc1ccc(C(=O)NC2CCCc3c2cnn3-c2cccc(C)c2C)c(OC)n1` (stereo not drawn): “inactive”; for `CC(=O)c1nn(-c2ccc(OC(F)(F)F)cc2)nc1Nc1ccccc1`: “inactive”; for `CCOc1ccc(NC(=O)CCc2c(C)nn(-c3ccc(N4CCCC4)nn3)c2C)cc1`: “inactive”.
On to `O=C(Cc1ccccc1)Nc1cccc(C(=O)N/N=C/c2ccco2)c1`, for which the Potency result was “inactive”.
The same measure for `O=S(=O)(c1ccc(Cl)cc1)c1nc(-c2ccco2)oc1N1CCCCC1`: 14.1 µM (active); for `Cc1cccc(C)c1NC(=O)CSc1nc2c([nH]1)c(=O)n(C)c(=O)n2C`: “inactive”; for `Cc1ccc(S(=O)(=O)N2CCCC2C(=O)NCc2ccco2)cc1` (stereo not drawn): 50.1 µM (active).
The same measure for `COc1cccc(N(CC(=O)NCCSc2ccccn2)S(C)(=O)=O)c1`: “inactive”; for `CCOC(=O)c1cc(NC(=O)c2ccc(F)cc2)c(=O)n2c1oc1ccccc12`: “inactive”.
Under `O=C(NC(=S)Nc1ccc(NC(=O)c2cccs2)cc1)c1ccc([N+](=O)[O-])cc1` stands “inactive”; under `O=C(NCc1ccc2c(c1)CCN2C(=O)c1ccccc1)c1ccccc1`, “inactive”.
As to `Cc1ccccc1CN1C(=O)c2ccccc2Sc2ccc(C(=O)NCCCN3CCOCC3)cc21`, the Potency result is “inactive”.
Under `CN1c2ccc(C=O)c3c(C=O)ccc(c23)N(C)C1(C)C` stands 35.5 µM (active).
The same measure for `COc1ccc(-n2c(SC)nc3sc4c(c3c2=O)CCN(C(C)=O)C4)cc1`: “inactive”.
Under `Nc1c(N(Cc2ccco2)C(=O)c2cccc(F)c2)c(=O)[nH]c(=O)n1Cc1ccccc1` stands “inactive”; under `CCc1ccc(CNCc2c(C(=O)O)n(Cc3ccc(F)cc3Cl)c3cc(OC)ccc23)cc1`, “inactive”; under `COc1ccc(OCCCn2cccc2/C=C2/C(=N)N3OC(C)=CC3=NC2=O)cc1`, “inactive”.
`Oc1c(C(c2ccccn2)N2CCOCC2)ccc2cccnc12` (stereo not drawn): the Potency is 0.794 µM (active).
The same measure for `Cc1ccc2oc(=O)c3cnn(CC(=O)NCc4ccccc4Cl)c3c2c1`: “inactive”.
The same measure for `O=C1CC(c2nnc(Cc3ccc(Cl)cc3)o2)CN1c1ccccc1` (stereo not drawn): “inactive”; for `CCCCCn1c(CCCNC(=O)c2ccccc2OC)nc2ccccc21`: “inactive”.
The same measure for `CCOc1ccc(-n2c(SCC(=O)NCc3ccccc3)nc3n[nH]c(C)c3c2=N)cc1`: “inactive”.
Take `COc1ccc(CNC(=O)CS(=O)Cc2nc(-c3cccc(C)c3)oc2C)cc1` (stereo not drawn): the Potency result is “inactive”.
Under `CCS(=O)(=O)N1CCc2cc(C(=O)NCc3ccc(C)cc3)ccc21` stands “inactive”; under `COc1ccc(Cl)cc1N(C)C(=O)c1cc2c(=O)oc3ccc(C)cc3c2s1`, “inactive”.
Under `Cc1ccc(CNC(=O)c2ccc(CS(=O)Cc3cccc(Cl)c3)o2)cc1` (stereo not drawn) stands 35.5 µM (active) and 25.1 µM (active); under `O=C(Nc1nc2ccc(F)cc2s1)c1nc(SCc2ccccc2F)ncc1Cl`, “inactive”; under `Cc1ccc(NC(=O)C(=O)NCC(c2cccnc2)N2CCOCC2)cc1` (stereo not drawn), “inactive”.
For `O=C(Nc1ccccc1)c1nnsc1S(=O)(=O)c1ccc(Cl)cc1`, the Potency was 0.316 µM (active).
For the molecule `COc1ccc(/C=C/C(=O)c2cc(Br)ccc(=O)c2O)cc1`, the Potency is 15.8 µM (active).
As to `O=[N+]([O-])c1ccc(N=Cc2c(O)ccc3ccccc23)cc1`, the Potency was 22.4 µM (active).
The same measure for `CN(C)S(=O)(=O)c1cccc(NC(=S)N/N=C/C(=O)c2ccccc2)c1`: “inactive”; for `Cc1cccn2c(=O)c3cc(C(=O)NCCN4CCOCC4)c(=N)n(Cc4cccnc4)c3nc12`: “inactive”; for `CC(=O)Nc1ccc(NC(=O)C2CCCN(S(=O)(=O)c3ccc4c(c3)CCCC(=O)N4)C2)cc1` (stereo not drawn): “inactive”.
